# Measurements: article PMC7819943, “Rice protein-binding microarrays: a tool to detect cis-acting elements near promoter regions in rice”
# Over roughly 68,000 sequences, “fluorescence intensity (a.u.)” has its median near 9,100; the highest 2% begin near 16,000. This excerpt belongs to a sample that is enriched for the highest values.
# Target: OsWRKY34 (Oryza sativa, UniProt Q0JBA9 1-250)
# Assay: protein-binding microarray (RPBM); PBS, 2% BSA, 51.3 ng/ul salmon testes DNA, 50 uM zinc acetate, 200 nM TF, 25 C, 1 h; high values mean tight binding
# Conditions: protein: recombinant; tags: N-terminal polyhistidine and DsRed monomer fusion (pET32a); label: CyDye5-dUTP incorporated in the synthesized complementary strand; 3' TTTTT single-stranded linker to array surface; dsDNA, one strand shown
# Summary of the method: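 The binding signal is fluorescence intensity per feature, in arbitrary units, read on an Axon 4000B scanner. Polyhistidine- and DsRed-tagged transcription factors (N-terminal fusions) from E. coli BL21-CodonPlus were purified on Ni–NTA and applied at 200 nM for 1 h at 25 °C to a double-stranded, BSA-blocked custom Agilent array in buffer with 50 µM zinc acetate.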
# Sequence of OsWRKY34 (Q0JBA9 entry or part of it): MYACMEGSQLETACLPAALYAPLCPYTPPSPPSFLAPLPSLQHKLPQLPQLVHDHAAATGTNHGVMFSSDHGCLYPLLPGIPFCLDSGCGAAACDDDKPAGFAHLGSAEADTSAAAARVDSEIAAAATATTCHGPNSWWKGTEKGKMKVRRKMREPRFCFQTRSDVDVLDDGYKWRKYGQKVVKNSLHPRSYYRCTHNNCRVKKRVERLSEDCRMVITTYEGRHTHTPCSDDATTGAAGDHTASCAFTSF
row,Sequence,binding signal
1,GTGTTGTGTTCATCTCCTTCGTTTACTTCTCTTCTCCTCTCGGAGTCACCTAGTGCAG,11500 fluorescence intensity (a.u.)
2,GTTAACTTTTTAGCACATGTTTGACCGTTCGTCTTATTCACGGAGTCACCTAGTGCAG,12600 fluorescence intensity (a.u.)
3,TGGTTTTATAGGCGTGGGGTGTGGAGCTTCGAGGGGAAGGCGGAGTCACCTAGTGCAG,13900 fluorescence intensity (a.u.)
4,TCTTTTGTATAGCACTGTACCGTATACAACACTGAATACACGGAGTCACCTAGTGCAG,8080 fluorescence intensity (a.u.)
5,CAATTTCGAGCTTCGTATCAGCATATGCTATTCCCTATTGCGGAGTCACCTAGTGCAG,10500 fluorescence intensity (a.u.)
6,GTAATTCTGTTGTCATACGGTTTATTGTGTGGTTGCTGAACGGAGTCACCTAGTGCAG,9010 fluorescence intensity (a.u.)
7,CTAGATTCGTTTTTTATGGGGTGGAGGGAGTACATGCCTTCGGAGTCACCTAGTGCAG,12800 fluorescence intensity (a.u.)
8,ATCAAATGGTCATTCCAACGGTTGTCCTGTGCTTTTGTAACGGAGTCACCTAGTGCAG,8020 fluorescence intensity (a.u.)
9,GGCCCTGAGCTCTCTCTTGCTGCTTCTTTTAATGGGTTTTCGGAGTCACCTAGTGCAG,9680 fluorescence intensity (a.u.)
10,GTGGACTTTTTTCCTTCTCCTTTTCCTTTGTGTTGTTTCGCGGAGTCACCTAGTGCAG,8860 fluorescence intensity (a.u.)
11,GGAGGTGGAAAATCTTTGTTTTTTTCCTGGTTACGATCTCCGGAGTCACCTAGTGCAG,9150 fluorescence intensity (a.u.)
12,TCCGTTTCGGAATGTTTGACGCCGTTGACTTTTTATTACACGGAGTCACCTAGTGCAG,25400 fluorescence intensity (a.u.)
13,CCCTAAATATTTGACGCCGTTGACTTTTTTAAATATGTTTCGGAGTCACCTAGTGCAG,27300 fluorescence intensity (a.u.)
14,CAGACACATACCTTTCATGCTTCAACTTTTGTATGTTTGTCGGAGTCACCTAGTGCAG,8170 fluorescence intensity (a.u.)
15,ATAACCAACATATTTAGCCTACAATTAAATATTTACTATACGGAGTCACCTAGTGCAG,8390 fluorescence intensity (a.u.)
16,GGCTGCCTCCTCTCCTCATCCCTGCACCTACACTCCAATACGGAGTCACCTAGTGCAG,8530 fluorescence intensity (a.u.)
17,AGGCTACACTATTAAACTTGCTCTTCTCAAGCTACTTCAACGGAGTCACCTAGTGCAG,8190 fluorescence intensity (a.u.)
18,TTTGGGGCGCGGGTGGGTGGCTGGGTGCGCGTCGATCGTGCGGAGTCACCTAGTGCAG,10900 fluorescence intensity (a.u.)
19,CTCCTGACTCCTCCTCGGTTCCTCTTCCTCTCGAGCCCTTCGGAGTCACCTAGTGCAG,9950 fluorescence intensity (a.u.)
20,CGTCGGTAGGGAGGAGGAGGAGGAGGAGGTGGTGGTGGTGCGGAGTCACCTAGTGCAG,12000 fluorescence intensity (a.u.)
21,AGTCCATCTAATTCGGCTGCACTCTTTTTCCCCTGTGAAGCGGAGTCACCTAGTGCAG,8530 fluorescence intensity (a.u.)

row,Sequence,binding signal
1,TGGAGTGGAGTTTCGATAGGTGTGGCGGGGAGGGAGGGAGCGGAGTCACCTAGTGCAG,19800 fluorescence intensity (a.u.)
2,ACCATCCAGCGCGTAACCGATTCCCTGTACATTCGGCCGCCGGAGTCACCTAGTGCAG,9080 fluorescence intensity (a.u.)
3,CGTTGACTTTTTTAAATATATTTAGCAGTTCGTCTTATTACGGAGTCACCTAGTGCAG,16500 fluorescence intensity (a.u.)
4,GGCGAGGCGAATGTGATGGGCTAAGTTTTGTCGTTGGCAACGGAGTCACCTAGTGCAG,8210 fluorescence intensity (a.u.)
5,CGACTGCAGCTGATCCGGATTCAACACGGACATAGTACACCGGAGTCACCTAGTGCAG,8550 fluorescence intensity (a.u.)
6,GGAGCTAGTCCAACCTACCGCAGTCACACCACCCCGCTATCGGAGTCACCTAGTGCAG,9270 fluorescence intensity (a.u.)
7,ATACCCGTCTTTTCCTTCCCTTTCATCAATTGCCTCTTGTCGGAGTCACCTAGTGCAG,11500 fluorescence intensity (a.u.)
8,GTCCTTAAATATTTGACGTCGTTGACTTTTTTTAAAATATCGGAGTCACCTAGTGCAG,20900 fluorescence intensity (a.u.)
9,AAGGACCCGTTCTATCTGGTTTTGCGGTTGAAGGATAGAACGGAGTCACCTAGTGCAG,28000 fluorescence intensity (a.u.)
10,ATAAATTATTAGTACTATTCCATATACTACATTTTCTTCTCGGAGTCACCTAGTGCAG,8440 fluorescence intensity (a.u.)
11,CTCTCTCATCTGATTCTTGCGTTTTTCCTGTGGTCCAATCCGGAGTCACCTAGTGCAG,12000 fluorescence intensity (a.u.)
12,GTTGGGAAGGAAAGGGAGGGGTTGGTGCTCTCCTCCTCTTCGGAGTCACCTAGTGCAG,9740 fluorescence intensity (a.u.)
13,TAAATCCACGACCCTTCAGCTATCTATCTCAGCTCCAATCCGGAGTCACCTAGTGCAG,8170 fluorescence intensity (a.u.)
14,GCATCGTGGGGTGTGGGTGGCGGTTTTGGAGGGGAGAGGTCGGAGTCACCTAGTGCAG,23200 fluorescence intensity (a.u.)
15,TGTTCTGCCGGGGTTGTTGCTTACTGATGCAAAACTCTTTCGGAGTCACCTAGTGCAG,9240 fluorescence intensity (a.u.)
16,AAGAGGGCGCGGGTGGCGGGGATGGGCGAGGGGAAGGCGGCGGAGTCACCTAGTGCAG,17700 fluorescence intensity (a.u.)
17,TGTTCGCGTCCATCGTTGACTTTTTCAACGCCATGCACGCCGGAGTCACCTAGTGCAG,30900 fluorescence intensity (a.u.)
18,GAAGAGGAGAGAGGAAGAGAGGTGGAAAGGGGAGGGGAAGCGGAGTCACCTAGTGCAG,9460 fluorescence intensity (a.u.)
19,CGTCTTAGTTACCCTTCTACTCCTATCGCTCGATCGCCTCCGGAGTCACCTAGTGCAG,8380 fluorescence intensity (a.u.)
20,CGTCTCGTGTCTTCTCGTCTCGACCCATCCATCCATCCCACGGAGTCACCTAGTGCAG,8570 fluorescence intensity (a.u.)
21,GATTTAGAGTTGGAGTCAGTCGGTTTGACCAGCCACATGCCGGAGTCACCTAGTGCAG,8690 fluorescence intensity (a.u.)

row,Sequence,binding signal
1,CCCTTTTTTATACCGTGGCATATCTCTCTGCATTTAATCTCGGAGTCACCTAGTGCAG,13700 fluorescence intensity (a.u.)
2,GTGGGCAGATTTAGTTTTAATGGGTGTGGGTACGGAGAGTCGGAGTCACCTAGTGCAG,8900 fluorescence intensity (a.u.)
3,CTGGTCAGAGTCCCCAACCAAAAGCATTTCTCCTGCCTTCCGGAGTCACCTAGTGCAG,8660 fluorescence intensity (a.u.)
4,CAAGCTGTTACTTTCTTGGTGGGCTTCTGTGTGCTTTATTCGGAGTCACCTAGTGCAG,9940 fluorescence intensity (a.u.)
5,ATGTTTTAATTTTGGGCTTCTTTTTGTTTTGGGCTTTTATCGGAGTCACCTAGTGCAG,24300 fluorescence intensity (a.u.)
6,TCCTTTTTTTTGGGTGCTTTTCTTTTGTATAGCACTGTACCGGAGTCACCTAGTGCAG,65500 fluorescence intensity (a.u.)
7,CATGGCCTAGTTGGGGTGTTGCGTATGTAATTTATCTGTCCGGAGTCACCTAGTGCAG,8100 fluorescence intensity (a.u.)
8,TGAGACAAAGCACATTCTACCCAAGGCCAGTTGCACCAACCGGAGTCACCTAGTGCAG,8080 fluorescence intensity (a.u.)
9,GTGGGGTTTTCGATGGTGTTTCATTCTTTTTCTCAATGTACGGAGTCACCTAGTGCAG,20300 fluorescence intensity (a.u.)
10,AGCAGTTAACCCACCGTACAACAAAATCAATCAGTTTCTTCGGAGTCACCTAGTGCAG,8270 fluorescence intensity (a.u.)
11,GCCTTTTTCTTGCGTGTAGGTTGTTCTGTTGAGAGAAAGACGGAGTCACCTAGTGCAG,17700 fluorescence intensity (a.u.)
12,GTTTCCTTCGTTTCAGATTACTCATTATTTTAGCTTTTTTCGGAGTCACCTAGTGCAG,13800 fluorescence intensity (a.u.)
13,CTCCGTTTTTTAATAGATGACACCGTTGACTTTTTCTCACCGGAGTCACCTAGTGCAG,30600 fluorescence intensity (a.u.)
14,ACTGCTGCTGCATCGGCGCCTTCACCAAGATGTCAACGGACGGAGTCACCTAGTGCAG,8350 fluorescence intensity (a.u.)
15,AAATTTGTTATTTTTGTTTCGAATTATATAATTCGAATTTCGGAGTCACCTAGTGCAG,9450 fluorescence intensity (a.u.)
16,GCCGTCTTTGCTTGATAGTCTTCGCCATGGGGACTTTGTCCGGAGTCACCTAGTGCAG,8210 fluorescence intensity (a.u.)
17,CCTTTTCAAGTATTATTGCTGTTTGATTCATCTCTCTTTGCGGAGTCACCTAGTGCAG,9510 fluorescence intensity (a.u.)
18,TATTTCTATATGGACTTTGTTTTTTCTTTTTCTTCTTTTTCGGAGTCACCTAGTGCAG,13100 fluorescence intensity (a.u.)
19,ATTTTATCACCCTGCTTAGAGTTTCGCCCGGAGCCATGAACGGAGTCACCTAGTGCAG,10700 fluorescence intensity (a.u.)
20,GGGATGGATGTGCTGGGTTGGTGGCTGGTTGGCTGGCCGGCGGAGTCACCTAGTGCAG,11000 fluorescence intensity (a.u.)
21,CCCCTATTTAGCCGCGCCATTTTCCCCTCGCTAGCTGTGTCGGAGTCACCTAGTGCAG,8400 fluorescence intensity (a.u.)

row,Sequence,binding signal
1,TGTTTGGTTGGGATACATGGGAATTTTGGTAGGATGGGGACGGAGTCACCTAGTGCAG,12700 fluorescence intensity (a.u.)
2,CTTTTCATCTTCTTGACGACTTGGTTGTTTGATTCATTTACGGAGTCACCTAGTGCAG,8830 fluorescence intensity (a.u.)
3,TCCTATCCCTACGAGCACTTCCGAAATATTGGACTGACATCGGAGTCACCTAGTGCAG,8370 fluorescence intensity (a.u.)
4,GCCGGTCTCCTCCCCGCCACCGCCGCCGCCGCCGCCAATGCGGAGTCACCTAGTGCAG,8650 fluorescence intensity (a.u.)
5,AATGTTTGACGCCGTTGACTTTTTAGCACATGTTGACCGTCGGAGTCACCTAGTGCAG,42200 fluorescence intensity (a.u.)
6,GGTTGGTGGCGGTGGGCCGGTGGCGGCTCGGTGGCGGAGCCGGAGTCACCTAGTGCAG,10200 fluorescence intensity (a.u.)
7,GATGTGCCAATGGTTTCTTTCTCTTTCTTTCTCTTTAAAACGGAGTCACCTAGTGCAG,8910 fluorescence intensity (a.u.)
8,GATTGGTTGTTTGTTCTGTTTTGGACATGCTTGTTAATTACGGAGTCACCTAGTGCAG,17100 fluorescence intensity (a.u.)
9,ACTTTTTTAAATATGTTTGACCGTTCGTTTTATTCAAAAACGGAGTCACCTAGTGCAG,8320 fluorescence intensity (a.u.)
10,TTAGCACATGTTTGACCGTTCGTCTTATTCAAAATTTTTTCGGAGTCACCTAGTGCAG,12600 fluorescence intensity (a.u.)
11,AGTGTTCTAGACTTACGGGTTACGGTTTTTTTTGTTAGAGCGGAGTCACCTAGTGCAG,8090 fluorescence intensity (a.u.)
12,GACTTTTTAGCACATGTTTAACCGTTCGTCTTATTCAAAACGGAGTCACCTAGTGCAG,12100 fluorescence intensity (a.u.)
13,GGTGTCTTGATTGATATGATTTAAATTATTCTTGGTCTTGCGGAGTCACCTAGTGCAG,9570 fluorescence intensity (a.u.)
14,GATCCGCATCACTGATTCACTGCACTTCGCCCGCCGTCTGCGGAGTCACCTAGTGCAG,9810 fluorescence intensity (a.u.)
15,GCTCCGACTCCCTGTTTCCTGGTCCTCTTTTACACCGGCTCGGAGTCACCTAGTGCAG,15100 fluorescence intensity (a.u.)
16,CACCGTTGATTTTTTTAAATATGTTTGACCGTTCGTTTTACGGAGTCACCTAGTGCAG,12000 fluorescence intensity (a.u.)
17,TAAACTCGTCTTATCCGCATGATTGTTGACTATAGTATGTCGGAGTCACCTAGTGCAG,9300 fluorescence intensity (a.u.)
18,TTCCTAAATATTTACGACGTTGACTTTTTTAAAAATGTTTCGGAGTCACCTAGTGCAG,20100 fluorescence intensity (a.u.)
19,CATCTGTTTCTGAATATTTGACGCCGTTGACTTTTTAAAACGGAGTCACCTAGTGCAG,19600 fluorescence intensity (a.u.)
20,GCCTGCTGTTCCTTTTAGTTTCTCCAAGCTCCTGCCAACACGGAGTCACCTAGTGCAG,8320 fluorescence intensity (a.u.)
21,TCCGTCCCTAAATATTTGACGCCGTTGACTTTTTAACACACGGAGTCACCTAGTGCAG,35700 fluorescence intensity (a.u.)
